The panel holds about 83,000 compounds, 20% with a hit somewhere; the sample as a whole holds those more often.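 Activity criterion: percent growth below 10, measured after cells in 96-well plates were exposed to a single compound concentration for 48 hours.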 Values without a mark were called inactive. Calls of active or inactive are those of the source.

Among the test systems are NCI-H23 lung; NCI-H226 lung; NCI-H322M lung; HOP-62 NSCLC; NCI-H460 lung; HOP-92 NSCLC; NCI-H522 lung; A549/ATCC NSCLC; 786-0 renal; COLO 205 colon; DU-145 prostate; K-562 leukemia; MALME-3M melanoma; MDA-MB-231 breast; RXF 393 renal; SF-268 CNS; SF-295 CNS; SF-539 CNS; UACC-257 melanoma; M14 melanoma.
Assay in all cases: NCI-60 one-dose screen, 48 h (100 = growth as untreated, 0 = no growth, -100 = all killed)
Conditions in all cases: 10 µM unless noted

Consider `COc1ccc(OC)c(Nc2nnc(-c3cc(OC)c(OC)c(OC)c3)o2)c1`, for which the growth is 90.5% in the experiment on NCI-H23 lung; 96.6% in the experiment on NCI-H226 lung; 98.4% in the experiment on NCI-H322M lung; 94.7% in the experiment on HOP-62 NSCLC; 107% with NCI-H460 lung; 107% in the experiment on HOP-92 NSCLC. Moreover, the growth in the experiment on NCI-H522 lung is 76.6%; with A549/ATCC NSCLC it was 101%; with 786-0 renal, 95%; in the experiment with COLO 205 colon, 104%; in the experiment with DU-145 prostate, 101%; in the experiment with K-562 leukemia, 95.8%. In addition, the growth in the experiment on MALME-3M melanoma is 88.8%; in the experiment on MDA-MB-231 breast, 88.9%; with RXF 393 renal, 110%; in the experiment with SF-268 CNS, 99.6%; in the experiment on SF-295 CNS, 101%; in the experiment on SF-539 CNS, 91.3%. Besides, the results for the growth in the experiment on UACC-257 melanoma and in the experiment on M14 melanoma were 112% and 101%, respectively.

On to `Cc1cc(O)c(=O)cc2c1C[C@H]1CC(C)(C)/C=C/C[C@]3(C)Oc4cc(=O)c(O)cc(C)c4C[C@H]3C[C@H](O)[C@@]1(C)O2`, for which the growth with NCI-H23 lung is -16.7% (active); in the experiment with NCI-H226 lung, 11.9%; in the experiment with NCI-H322M lung, 24.3%; in the experiment on HOP-62 NSCLC, 0.636% (active); with NCI-H460 lung it was -6.53% (active); in the experiment on HOP-92 NSCLC, 2.97% (active). Further, the growth was -24.9% (active) in the experiment with NCI-H522 lung; -7.87% (active) in the experiment on A549/ATCC NSCLC; -1.45% (active) in the experiment with 786-0 renal; -14.7% (active) with COLO 205 colon; 22.3% with DU-145 prostate; 1.9% (active) in the experiment with K-562 leukemia. The growth in the experiment with MALME-3M melanoma is 0.782% (active); with MDA-MB-231 breast, 13.5%; in the experiment on RXF 393 renal it was 19.8%; in the experiment on SF-268 CNS, 18.5%; in the experiment on SF-295 CNS, 3.52% (active); in the experiment with SF-539 CNS, 6.95% (active). Moreover, the figures for the growth with UACC-257 melanoma and in the experiment with M14 melanoma were -6.56% (active) and -34% (active), respectively.

Turning to `COc1ccc(-c2cc(-c3cn(-c4cccc(Cl)c4)nc3-c3ccc(OC)cc3)on2)cc1`, the growth is 95.3% with NCI-H23 lung; 89.9% in the experiment with NCI-H226 lung; 86.9% with NCI-H322M lung; 107% in the experiment with HOP-62 NSCLC; 98.6% in the experiment on NCI-H460 lung; 104% with HOP-92 NSCLC. For the same compound, the growth in the experiment on NCI-H522 lung was 74.8%; with A549/ATCC NSCLC it was 83%; in the experiment with 786-0 renal it was 100%; with COLO 205 colon, 116%; with DU-145 prostate, 113%; in the experiment with K-562 leukemia, 84.7%. Moreover, the growth is 127% in the experiment on MALME-3M melanoma; 80.9% in the experiment with MDA-MB-231 breast; 102% in the experiment with RXF 393 renal; 108% with SF-268 CNS; 108% in the experiment on SF-295 CNS; 112% in the experiment with SF-539 CNS. Moreover, the growth with UACC-257 melanoma is 112%; with M14 melanoma, 101%.

In the case of `COc1cc(Cc2cc(-c3ccccc3)nn(Cc3ccccc3)c2=O)cc(OC)c1OC`, the growth in the experiment on NCI-H23 lung is 37.4%; in the experiment with NCI-H226 lung, 46.2%; with NCI-H322M lung it was 78.5%; with HOP-62 NSCLC, 66.1%; with NCI-H460 lung, 37.3%; in the experiment on HOP-92 NSCLC, 51.1%. Moreover, the growth was 28.4% in the experiment on NCI-H522 lung; 19.9% with A549/ATCC NSCLC; 49.9% in the experiment on 786-0 renal; 15.5% in the experiment on COLO 205 colon; 77.7% in the experiment with DU-145 prostate; 20.6% in the experiment with K-562 leukemia. Moreover, the growth was 35.2% with MALME-3M melanoma; 50.1% with MDA-MB-231 breast; 31.7% in the experiment on RXF 393 renal; 47.4% in the experiment with SF-268 CNS; 31.5% in the experiment with SF-295 CNS; 70% with SF-539 CNS. Besides, the growth is 32% with UACC-257 melanoma and 44.1% in the experiment with M14 melanoma.

Take `N#Cc1c(-c2ccccc2)cc(-c2ccccc2)n(CCCCC(=O)NO)c1=O`: the growth is 25.8% with NCI-H23 lung; 9.98% (active) in the experiment with NCI-H226 lung; 92.2% with NCI-H322M lung; 21.1% in the experiment with HOP-62 NSCLC; 73% with NCI-H460 lung; 15.7% in the experiment with HOP-92 NSCLC. The growth in the experiment with NCI-H522 lung is 19.3%; in the experiment with A549/ATCC NSCLC, 41.7%; with 786-0 renal, 7% (active); with COLO 205 colon, 43.3%; with DU-145 prostate it was 20.2%; with K-562 leukemia, 6.77% (active). The growth is 11.5% in the experiment on MALME-3M melanoma; 25.6% in the experiment on MDA-MB-231 breast; -16.5% (active) in the experiment on RXF 393 renal; 43% in the experiment on SF-268 CNS; 1.64% (active) with SF-295 CNS; 24.3% in the experiment on SF-539 CNS. Besides, the figures for the growth in the experiment with UACC-257 melanoma and with M14 melanoma were 35.8% and 19.1%, respectively.

For the compound `COC(=O)/C(CCC=C(C)C)=C1\[C@@H](OC(C)=O)C[C@@]2(C)[C@H]1C/C(=N/O)[C@H]1[C@@]3(C)CC/C(=N\O)[C@@H](C)[C@@H]3CC[C@@]12C`, the growth was 99.5% with NCI-H23 lung; 96.8% in the experiment on NCI-H226 lung; 109% in the experiment on NCI-H322M lung; 105% in the experiment on HOP-62 NSCLC; 105% with NCI-H460 lung; 95.4% with HOP-92 NSCLC. For the same compound, the growth in the experiment on NCI-H522 lung is -57.1% (active); in the experiment with A549/ATCC NSCLC it was 94%; with 786-0 renal it was 96.3%; with COLO 205 colon it was 106%; in the experiment with DU-145 prostate, 106%; with K-562 leukemia it was 83.6%. Also, the growth in the experiment with MALME-3M melanoma is 119%; with MDA-MB-231 breast it was 86.5%; in the experiment on RXF 393 renal, 104%; in the experiment with SF-268 CNS, 89.1%; in the experiment with SF-295 CNS, 101%; in the experiment on SF-539 CNS, 89.4%. Besides, the growth is 118% in the experiment with UACC-257 melanoma and 98.6% in the experiment on M14 melanoma.

In the case of `CNC(=O)Nc1ccc(-c2ccc3ncnc(Nc4cccc(Cl)c4)c3c2)cc1`, the growth in the experiment with NCI-H23 lung is 62.9%; with NCI-H226 lung, 68.4%; with NCI-H322M lung it was 7.46% (active); in the experiment with HOP-62 NSCLC it was 71.4%; with NCI-H460 lung, 77.4%; in the experiment with HOP-92 NSCLC, 37.8%. For the same compound, the growth is -1.3% (active) in the experiment with NCI-H522 lung; 41.8% in the experiment on A549/ATCC NSCLC; 71.4% in the experiment on 786-0 renal; 66.3% in the experiment with COLO 205 colon; 44.8% with DU-145 prostate; 60.3% with K-562 leukemia. Moreover, the growth with MALME-3M melanoma was 53.5%; in the experiment on MDA-MB-231 breast it was 65.7%; in the experiment with RXF 393 renal, 50.4%; with SF-268 CNS, 52.2%; in the experiment on SF-295 CNS, 59.9%; with SF-539 CNS, 74.3%. For the same compound, the growth is 65.7% in the experiment with UACC-257 melanoma and 63.2% in the experiment with M14 melanoma.

`COc1ccc2c(O)c(/C=C3\N=Nc4ncccc43)oc2c1C[C@@H]1CCNC[C@H]1F`: the growth in the experiment on NCI-H23 lung was -33.1% (active); in the experiment with NCI-H226 lung it was -4.38% (active); in the experiment with NCI-H322M lung it was 3.89% (active); in the experiment on HOP-62 NSCLC it was -30.5% (active); with NCI-H460 lung it was -51.2% (active); with HOP-92 NSCLC, 98.7%. The growth was -28.5% (active) in the experiment with NCI-H522 lung; -24.1% (active) in the experiment with A549/ATCC NSCLC; -78.3% (active) in the experiment with 786-0 renal; -71.9% (active) in the experiment with COLO 205 colon; -19.7% (active) in the experiment on DU-145 prostate; -26.4% (active) in the experiment with K-562 leukemia. The growth with MALME-3M melanoma is -31.2% (active); in the experiment with MDA-MB-231 breast, -40% (active); in the experiment with RXF 393 renal, -68.1% (active); with SF-268 CNS it was -31.1% (active); with SF-295 CNS, 0.571% (active); in the experiment with SF-539 CNS, -48.2% (active). Moreover, the growth in the experiment with UACC-257 melanoma was 13.7%; in the experiment on M14 melanoma it was -70.3% (active).

For the origin of these results see PubChem BioAssay (NCI).
